Screens (PubChem)
Vif-A3G inh: blocks the Vif interaction with human APOBEC3G. 0.076% of 410,000 active. Potency, µM (titrated, usually from 46.1 µM), for inactives: top-dose activity, negative = active, usual class: inhibitors. HeLa A3G-eYFP + Vif (tagged APOBEC3G with the HIV-1 protein that degrades it), YFP fluorescence, overnight. Q9HC16; also: % is scaled to controls: 0 for no effect and ±100 for the full control effect; nearly all actives have a fitted effect of over 60% in size
Target sequence (Q9HC16 whole entry, looked up): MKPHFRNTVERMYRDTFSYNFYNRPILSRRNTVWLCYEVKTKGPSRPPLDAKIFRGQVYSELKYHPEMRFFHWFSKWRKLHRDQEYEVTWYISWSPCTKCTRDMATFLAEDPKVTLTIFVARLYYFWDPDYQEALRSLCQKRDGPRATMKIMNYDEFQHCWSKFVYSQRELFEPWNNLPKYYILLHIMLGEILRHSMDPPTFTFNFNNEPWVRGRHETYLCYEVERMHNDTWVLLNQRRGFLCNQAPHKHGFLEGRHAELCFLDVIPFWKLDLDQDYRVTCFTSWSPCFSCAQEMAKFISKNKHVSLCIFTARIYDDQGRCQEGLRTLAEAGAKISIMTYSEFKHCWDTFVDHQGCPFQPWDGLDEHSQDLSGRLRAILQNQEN
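HeLa cells stably expressing Vif and C-terminally eYFP-tagged A3G, seeded overnight at 37 deg C, then exposed to compound by pintool overnight at 37 deg C. Rise in yellow fluorescence (Ex 488/Em 500-530, Acumen) marks blocked Vif-driven A3G degradation.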
GLS inh: blocks human kidney-isoform glutaminase activity | O94925 | GLS enzymatic activity, qHTS titration | Potency, µM (series often up to 45.5 µM), for the others: top-dose activity change, negative = inhibition, actives largely listed as inhibitors | 0.21% of 410,000 active | AID 624170; also: % is scaled to controls: 0 for no effect and ±100 for the full control effect
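hKGA; 45 mM KH2PO4 pH 8.2 + 0.02% Tween-20; cpd via pin tool; 1 mM Gln soln; GluOx/HRP/Amplex Red; RT 30 min; fluor. t0 & final.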
PINK1 expr mod: changes PINK1 expression | Potency, µM (highest dose often 76.6 µM), for inactives: top-dose activation (PINK1 increase), hits mostly activators | PINK1 immunofluorescence, high-content cytometry, 24 h | 0.2% of 410,000 active; active = well fitted activation curve with a large enough effect; inconclusive = small, poorly fitted or top-dose-only effect; cell line not stated here; also: % of control where 0% means no effect; nearly all actives have a fitted effect of over 65% in size
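PINK1 protein level read as immunofluorescence by microplate cytometer in a fixed, stained stable cell line after 24 h exposure to five compound concentrations, with CCCP as control.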
Epigenetic reg: epigenetic control regulation, reporter derepression; murine LDR cells, GFP reporter derepression, 30 h; Potency, µM (titrated, usually from 53.9 µM), for the others: top-dose GFP activation, usual class: activators; 0.2% of 280,000 active; AID 1865; also: % of control where 0% means no effect; nearly all actives have a fitted effect of over 60% in size
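In this reporter-derepression format, murine cells bearing a silenced integrated CMV-GFP locus incubate with test compound (30 h, 37 C), then are washed and imaged; fluorescent objects of 20–120 um count as induced cells.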
Vif-A3F inh: blocks the Vif interaction with APOBEC3F | AID 602313 | Potency, µM (highest dose often 46.1 µM), for the others: at the highest dose activity, negative = active | 0.2% of 390,000 active | HeLa A3F-eYFP + Vif (tagged APOBEC3F with the HIV-1 protein that degrades it), YFP fluorescence increase; also: % of control where 0% means no effect; nearly all actives have a fitted effect of over 65% in size
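HeLa cells stably expressing A3F-eYFP plus Vif, plated and incubated overnight at 37 deg C, then exposed to compounds overnight at 37 deg C. Blocked degradation read as raised yellow fluorescence (Ex 488/Em 500-530).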
Starred values were filed as active, the others as inactive; [ ] = dose if it differs, or a comment. Only some compounds are listed: those with a hit (about 0.7% of all), similar ones and a draw of the others. Unless noted, calls follow the shape of the dose curve; as a rule, active = well fitted curve in the direction sought with a large enough effect; inconclusive = small, poorly fitted or top-dose-only effect, or another doubt; inactive = no such curve, though single readings can be large; an effect the other way counts as inactive or inconclusive. Potency is read from the fitted curve at half-maximal effect.

Results for CN(C)S(=O)(=O)c1ccc2c(c1)C(=O)c1cc(S(=O)(=O)N(C)C)ccc1CC2 ?
Vif-A3G inh: 1%; GLS inh: -1%; PINK1 expr mod: 2%; Vif-A3F inh: 4%

Results for COc1cc(=O)n2c(c1C(=O)N(C)Cc1nonc1C)CCN(CC1CC=CCC1)CC2 (stereo not drawn) ?
PINK1 expr mod: -1%

What do the screens show for `COc1ccc(C(=O)NCC2Cc3cc(C)cc(-c4nc5ccccc5s4)c3O2)c(OC)c1OC` (stereo not drawn)?
PINK1 expr mod: -1%

Results for CNC(=O)c1ccc(Nc2nnc(-c3ccc(O)cc3)c3ccccc23)cc1 ?
Vif-A3G inh: -22%; GLS inh: inconclusive; PINK1 expr mod: 12%; Vif-A3F inh: 0%

What do the screens show for `CC(CCc1ccccc1)NC(=O)CN1CCN(Cc2ccccc2)C1=O` (stereo not drawn)?
Vif-A3G inh: 0%; GLS inh: -9%; PINK1 expr mod: 4%[38.3 µM]; Epigenetic reg: -1%; Vif-A3F inh: -8%

Results for N#C/C(=C\c1ccc(N2CCOCC2)cc1)c1ccccc1 ?
Vif-A3G inh: -3%; GLS inh: 8%; PINK1 expr mod: -1%; Epigenetic reg: -2%; Vif-A3F inh: 2%

Results for Cc1ccc2nc(-c3ccccn3)c(NC3CCCC3)n2c1 ?
Vif-A3G inh: 0%; GLS inh: 9%; PINK1 expr mod: 11%; Epigenetic reg: 0%; Vif-A3F inh: 7.9µM*

How did Nc1ccc2c(O)cc(S(=O)(=O)O)cc2c1 do in these assays?
Vif-A3G inh: 9%; GLS inh: 4µM*; PINK1 expr mod: -1%; Vif-A3F inh: 1%

How did CCCCC1=CC2=C(c3ccco3)C(=O)C(C)(OC(=O)c3ccc(OC)cc3)C(=O)C2=CN1CCOC (stereo not drawn) do in these assays?
Vif-A3G inh: -5%; GLS inh: 4%; PINK1 expr mod: 2%; Epigenetic reg: 0%; Vif-A3F inh: -1%

What do the screens show for `CC(C)n1c(NCc2ccc(N(C)C)cc2)nc2ccccc21`?
Vif-A3G inh: -2%; GLS inh: 19%; PINK1 expr mod: 1%; Epigenetic reg: 0%; Vif-A3F inh: 7%

What do the screens show for `CCC(C)Sc1cccc(-c2nc3cc(C)ccn3c2NC2CCCCC2)c1` (stereo not drawn)?
Vif-A3G inh: -8%; GLS inh: -14%; PINK1 expr mod: 14µM*; Vif-A3F inh: 22µM*

Results for CC(=O)c1cc(NC(=O)c2ccc(C)cc2)c(=O)oc1/C=C/N(C)C ?
Vif-A3G inh: 13µM*; GLS inh: 34%; PINK1 expr mod: 12%; Epigenetic reg: 6%; Vif-A3F inh: 13µM*

What do the screens show for `O=C(CCCN1C(=O)/C(=C\c2ccccc2)SC1=S)Nc1ccc(C(=O)O)cc1`?
Vif-A3G inh: 0%; GLS inh: 8%; PINK1 expr mod: 0%; Vif-A3F inh: -5%

How did COC(=O)c1cccc(C(=O)NCc2nc(-c3ccccc3NC(C)=O)oc2C)c1 do in these assays?
PINK1 expr mod: 0%

How did COc1ccc(-n2c(/C=C/c3c(C)[nH]c4ccccc34)nc3ccccc3c2=O)cc1 do in these assays?
Vif-A3G inh: -8%; GLS inh: -2%; PINK1 expr mod: 13%; Epigenetic reg: 10µM*; Vif-A3F inh: -10%

How did Cc1ccc(NC(=O)CSc2nc(-c3ccc(F)cc3)cc(C(F)(F)F)c2C#N)cc1 do in these assays?
Vif-A3G inh: -1%; GLS inh: -9%; PINK1 expr mod: 1%; Epigenetic reg: inconclusive; Vif-A3F inh: 3%

Results for CC/C(=N/Nc1cccc(Cl)c1)c1cnnc(SC)n1 ?
Vif-A3G inh: -5%; GLS inh: 7%; PINK1 expr mod: 20µM*; Epigenetic reg: inconclusive; Vif-A3F inh: inconclusive

What do the screens show for `Cc1nn(-c2ccccc2)c(C)c1C1C(C#N)=C(N)Oc2n[nH]c(C)c21` (stereo not drawn)?
Vif-A3G inh: -7%; GLS inh: 20µM*; PINK1 expr mod: 2%; Epigenetic reg: -10%

Results for O=C(Nc1ccccn1)c1cc2cc([N+](=O)[O-])ccc2s1 ?
Vif-A3G inh: -5%; GLS inh: 2%; PINK1 expr mod: 2%; Epigenetic reg: -1%; Vif-A3F inh: 3%

How did CCOC(=O)Cc1csc(NC(=O)c2sc3nc4ccc(CC)cc4cc3c2N)n1 do in these assays?
Vif-A3G inh: -22%; GLS inh: -11%; PINK1 expr mod: 40µM*; Epigenetic reg: inconclusive; Vif-A3F inh: inconclusive

What do the screens show for `C/C(CCc1ccc2c(c1)OCO2)=N\NC(=S)NC(C)C`?
Vif-A3G inh: 1%; GLS inh: 14%; PINK1 expr mod: -1%; Epigenetic reg: inconclusive; Vif-A3F inh: 13µM*

How did Cc1cccc(-c2cccc(C(=O)N3CCc4c(cnc(C)c4CNC(=O)c4cncs4)C3)c2)c1 do in these assays?
PINK1 expr mod: 10%

What do the screens show for `CNC(=O)c1cc(Nc2nnc(-c3ccc(O)cc3)c3ccccc23)ccc1OC`?
Vif-A3G inh: -9%; GLS inh: 11µM*; PINK1 expr mod: 3%; Epigenetic reg: -4%; Vif-A3F inh: 1%

What do the screens show for `O=c1oc2cc(OCc3ccc([N+](=O)[O-])cc3)ccc2c2c1CCCC2`?
Vif-A3G inh: 0%; GLS inh: 2%; PINK1 expr mod: 6%; Epigenetic reg: 2%; Vif-A3F inh: -9%

What do the screens show for `COC(=O)c1cc(Cl)c(NC(=O)/C=C/c2ccc(Cl)cc2)cc1OC`?
Vif-A3G inh: 1%; GLS inh: -1%; PINK1 expr mod: inconclusive; Epigenetic reg: 0%; Vif-A3F inh: 0%

Results for Cn1cc(/C=C2\SC(=S)N(NC(=O)c3cccc(Cl)c3)C2=O)c2ccccc21 ?
Vif-A3G inh: inconclusive; GLS inh: 4%; PINK1 expr mod: 1%; Epigenetic reg: 2%; Vif-A3F inh: 7.9µM*

How did CCC1CN(CCNC(=O)c2ccnc(Cl)c2)Cc2cc(OC)ccc2O1 (stereo not drawn) do in these assays?
PINK1 expr mod: 1%

Results for O=C1NC(=S)S/C1=C\c1ccc(SCc2ccco2)o1 ?
Vif-A3G inh: -16%; GLS inh: 11µM*; PINK1 expr mod: 4%; Epigenetic reg: -2%; Vif-A3F inh: 1%

Results for Cc1c(CCO)c(=O)n2c([nH]c3ccccc32)c1C#N ?
Vif-A3G inh: 2%; GLS inh: 43%; PINK1 expr mod: -3%; Vif-A3F inh: -7%

How did O=C(O)c1ccc2c(c1)C(=O)/C(=C\c1ccco1)C2=O do in these assays?
Vif-A3G inh: -1%; GLS inh: 11µM*; PINK1 expr mod: 1%; Epigenetic reg: 0%; Vif-A3F inh: -13%

How did Cc1cc(C)c(S(=O)(=O)c2ccccc2C)c(Cl)n1 do in these assays?
Vif-A3G inh: 0%; GLS inh: 13µM*; PINK1 expr mod: -3%[38.3 µM]; Epigenetic reg: 0%; Vif-A3F inh: 5%

How did COc1cccc(CN2CCC(n3cc(C(=O)NC4CCCC4)nn3)CC2)c1O do in these assays?
PINK1 expr mod: 0%
